# Experimental data as given in PubChem BioAssay.
# Values without a mark were called inactive. The list shows a part of the results. Activity calls are given as the source filed them.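 How the source made its calls, unless noted: active means average inhibition above a cutoff equal to the mean inhibition of all tested compounds plus one SD (cut at about 70% in these data); inactive means the rest.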
# Assays:
# [1] = biological target: Photoreceptor-specific nuclear receptor (Homo sapiens) (UniProt Q9Y5X4); assay: NR2E3 agonist confirmation in cells, cell-based, luminescence, CHO-S two-hybrid (AID 624378); conditions: CHO-S mammalian two-hybrid NR2E3-NCOR, luciferase luminescence; at 3.98 µM; stronger effect = higher value;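 further: 0% = DMSO in NR2E3 cells and 100% = DMSO in cells lacking NR2E3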
# [2] = GAL4-VP16 reporter modulators, confirmation, counter-screen for NR2E3 agonist project, cell-based, luminescence, CHO-S, high throughput (AID 624379;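 active means mean inhibition above a cutoff equal to the average over all tested compounds plus one standard deviation, cut at about 70% in these data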;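 further: luciferase from a UAS reporter driven by GAL4-VP16 transactivation; 0% = DMSO with VP16-transfected cells and 100% = DMSO with cells lacking VP16; higher means less reporter light so more repression of VP16 activity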); conditions: CHO-S GAL4-VP16 luciferase reporter, at 3.98 µM, stronger effect = higher value
# [3] = biological target: Receptor-interacting serine/threonine-protein kinase 2 (Homo sapiens) (UniProt O43353); assay: NOD2-RIPK2 binding disruptors, retest, confirmation, fluorescence, CHO cells, BLA complementation, triplicate (AID 624370;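 active means mean inhibition across replicates above a set limit taken from the earlier primary screen, cut at about 21% in these data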;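 further: 0% = DMSO-only wells and the high end = clavulanate BLA-blocked wells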); conditions: CCF4 FRET, at 4.98 µM, stronger effect = higher value
# [4] = beta-lactamase reporter inhibitors in CHO cells, confirmation, artefact control for NOD2-RIPK2 interaction inhibitor project, cell-based, CHO-K1 CMV-bla, CCF4 FRET, fluorescence (AID 624371;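 active means mean inhibition above the low-control mean inhibition plus three low-control SD, cut at about 11% in these data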;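 further: 0% = DMSO only wells and 100% = clavulanate high control wells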); conditions: CCF4 FRET ratio, counterscreen, at 4.98 µM, stronger effect = higher value
# [5] = StAR promoter reporter inhibitors, counter-screen for LRH-1 inverse agonist project, cell-based, luminescence, high throughput (AID 651611; in the data active means inhibition above about 28%); conditions: StAR promoter luciferase reporter counterscreen, at 3.6 µM, stronger effect = higher value
# [6] = biological target: Nuclear receptor subfamily 5 group A member 2 (Homo sapiens) (UniProt O00482); assay: LRH-1 (NR5A2) inverse agonists, retest, confirmation, cell-based, luminescence (AID 651613; in the data active means inhibition above about 42%;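 further: HEK293T cells co-transfected with LRH-1 and StAR promoter luciferase reporter; 0% = vehicle wells and 100% = parental cells lacking receptor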); conditions: cell-based LRH-1 luciferase reporter, inverse agonism; at 3.6 µM; stronger effect = higher value
# [7] = biological target: Steroidogenic factor 1 (Homo sapiens) (UniProt Q13285); assay: SF1 (NR5A1) inverse agonists, counter-screen for LRH-1 inverse agonist project, cell-based, luminescence, high throughput (AID 651614; in the data active means inhibition above about 44%;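 further: cells cotransfected with StAR promoter reporter and SF1 expression vector; 0% = vehicle on cells with receptor and 100% = vehicle on cells lacking receptor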); conditions: cell-based SF1 luciferase reporter, at 3.6 µM, stronger effect = higher value
# [8] = VP16 transactivation reporter inhibitors, counter-screen for LRH-1 inverse agonist project, cell-based, luminescence, high throughput (AID 651615; in the data active means inhibition above about 33%); conditions: Gal4-VP16 luciferase reporter cells, at 3.6 µM, stronger effect = higher value
# [9] = system: transactivating tegument protein VP16 (Human herpesvirus 1); assay: VP16 transactivation reporter inhibitors, counter-screen for SRC2 inhibitor project, cell-based, luminescence, single concentration (AID 652007; in the data active means inhibition above about 36%); conditions: cell-based VP16 transactivation luciferase reporter, at 8.9 µM, stronger effect = higher value
# [10] = biological target: Nuclear receptor coactivator 2 (Homo sapiens) (UniProt Q15596); assay: SRC2 coactivator transcriptional activity inhibitors, confirmation, cell-based, luminescence, HEK293, triplicate (AID 652008;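 active means mean inhibition above 46.5%, the solvent-only control mean plus 3 SD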;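 further: 0% = DMSO-treated cells and 100% = Gossypol at 36 µM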); conditions: HEK293 GAL4-SRC2 luciferase reporter, at 8.9 µM, stronger effect = higher value
# [11] = biological target: Galanin receptor type 2 (Homo sapiens) (UniProt O43603); assay: GALR2 antagonists, retest of hits, confirmation, cell-based (AID 866; in the data active means inhibition above about 27%;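 further: cells stimulated with galanin at about its EC80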); conditions: GALR2-expressing cells, antagonist mode, at 4 µM, stronger effect = higher value
# [12] = inhibitors of NFAT-driven beta-lactamase reporter, confirmation, counter-screen for GALR2 antagonist project, CHO NFAT-bla cells, FRET readout (AID 867;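 active means inhibition above the mean inhibition across tested compounds plus 3 SD, cut at about 27% in these data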;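 further: 0% = 500 nM thapsigargin stimulated wells and 100% = unstimulated BSA only wells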); conditions: thapsigargin-stimulated, at 4.2 µM, stronger effect = higher value
# [13] = biological target: (Lyso)-N-acylphosphatidylethanolamine lipase (Mus musculus) (UniProt Q8VD66); assay: ABHD4 inhibitors, retest, confirmation, biochemical, fluorescence polarization, mouse (AID 720658;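 active means mean inhibition across replicates above the hit cutoff set in the primary screen, cut at about 30% in these data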;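 further: 0% = wild-type ABHD4 with DMSO and 100% = catalytically dead S159A mutant with DMSO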); conditions: purified mABHD4, FP-Rh probe fluorescence polarization; at 8.92 µM; stronger effect = higher value
# [14] = system: DAF-12 nuclear receptor (Heterodera glycines), GAL4-LBD fusion; assay: H. glycines DAF-12 receptor agonists, confirmation, cell-based, luminescence, HEK293, GAL4-LBD fusion (AID 743050;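 active means mean activation over triplicate wells above the hit cutoff derived from the earlier primary screen, cut at about 11% in these data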;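 further: 0% = DMSO low control and 100% = 2 mM sodium butyrate high control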); conditions: HEK293 GAL4-hgDAF12 luciferase reporter, agonist mode; at 6.8 µM; stronger effect = higher value; percent of butyrate response
# [15] = biological target: Oxysterols receptor LXR-beta (Homo sapiens) (UniProt P55055); assay: LXR agonists, Gal4 luciferase reporter, confirmation, counter-screen for hgDAF-12 agonist project, cell-based, luminescence, HEK293, H. glycines campaign (AID 743051;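 active means mean activation of the triplicate above a set limit carried over from the primary screen, none filed active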); conditions: 24 h, at 6.8 µM, stronger effect = higher value
# [16] = Gal4-VP16 luciferase reporter inhibitors, counter-screen for COUP-TFII antagonist project, cell-based, luminescence, HEK293 (AID 687007; in the data active means inhibition above about 13%); conditions: at 8.5 µM, stronger effect = higher value
# [17] = biological target: COUP transcription factor 2 (Homo sapiens) (UniProt P24468); assay: NR2F2 transcriptional activity inhibitors, confirmation, cell-based, luciferase reporter, HEK293, triplicate (AID 687008;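 active means mean inhibition over three repeats above a set limit taken from the earlier primary screen, cut at about 38% in these data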;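 further: 100% = cells given the luciferase reporter alone without the COUP-TF2 vector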); conditions: HEK293 NGFI-A luciferase reporter, luminescence; at 8.5 µM; stronger effect = higher value
# Sequence of COUP transcription factor 2 (Homo sapiens) (P24468 whole entry, looked up): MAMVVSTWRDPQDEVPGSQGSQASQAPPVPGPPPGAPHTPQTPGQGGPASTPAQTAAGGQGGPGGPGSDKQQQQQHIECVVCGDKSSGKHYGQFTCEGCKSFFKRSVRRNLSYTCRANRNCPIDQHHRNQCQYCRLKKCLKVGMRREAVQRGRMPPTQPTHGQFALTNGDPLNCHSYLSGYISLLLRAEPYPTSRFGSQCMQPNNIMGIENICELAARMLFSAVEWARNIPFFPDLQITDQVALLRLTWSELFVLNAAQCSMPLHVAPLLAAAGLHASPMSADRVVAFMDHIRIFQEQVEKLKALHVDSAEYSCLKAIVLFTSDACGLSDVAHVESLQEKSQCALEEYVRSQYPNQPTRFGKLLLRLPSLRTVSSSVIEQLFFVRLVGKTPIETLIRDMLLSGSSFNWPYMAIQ
# Sequence of Nuclear receptor coactivator 2 (Homo sapiens) (Q15596 whole entry, looked up, the tested form may be a part): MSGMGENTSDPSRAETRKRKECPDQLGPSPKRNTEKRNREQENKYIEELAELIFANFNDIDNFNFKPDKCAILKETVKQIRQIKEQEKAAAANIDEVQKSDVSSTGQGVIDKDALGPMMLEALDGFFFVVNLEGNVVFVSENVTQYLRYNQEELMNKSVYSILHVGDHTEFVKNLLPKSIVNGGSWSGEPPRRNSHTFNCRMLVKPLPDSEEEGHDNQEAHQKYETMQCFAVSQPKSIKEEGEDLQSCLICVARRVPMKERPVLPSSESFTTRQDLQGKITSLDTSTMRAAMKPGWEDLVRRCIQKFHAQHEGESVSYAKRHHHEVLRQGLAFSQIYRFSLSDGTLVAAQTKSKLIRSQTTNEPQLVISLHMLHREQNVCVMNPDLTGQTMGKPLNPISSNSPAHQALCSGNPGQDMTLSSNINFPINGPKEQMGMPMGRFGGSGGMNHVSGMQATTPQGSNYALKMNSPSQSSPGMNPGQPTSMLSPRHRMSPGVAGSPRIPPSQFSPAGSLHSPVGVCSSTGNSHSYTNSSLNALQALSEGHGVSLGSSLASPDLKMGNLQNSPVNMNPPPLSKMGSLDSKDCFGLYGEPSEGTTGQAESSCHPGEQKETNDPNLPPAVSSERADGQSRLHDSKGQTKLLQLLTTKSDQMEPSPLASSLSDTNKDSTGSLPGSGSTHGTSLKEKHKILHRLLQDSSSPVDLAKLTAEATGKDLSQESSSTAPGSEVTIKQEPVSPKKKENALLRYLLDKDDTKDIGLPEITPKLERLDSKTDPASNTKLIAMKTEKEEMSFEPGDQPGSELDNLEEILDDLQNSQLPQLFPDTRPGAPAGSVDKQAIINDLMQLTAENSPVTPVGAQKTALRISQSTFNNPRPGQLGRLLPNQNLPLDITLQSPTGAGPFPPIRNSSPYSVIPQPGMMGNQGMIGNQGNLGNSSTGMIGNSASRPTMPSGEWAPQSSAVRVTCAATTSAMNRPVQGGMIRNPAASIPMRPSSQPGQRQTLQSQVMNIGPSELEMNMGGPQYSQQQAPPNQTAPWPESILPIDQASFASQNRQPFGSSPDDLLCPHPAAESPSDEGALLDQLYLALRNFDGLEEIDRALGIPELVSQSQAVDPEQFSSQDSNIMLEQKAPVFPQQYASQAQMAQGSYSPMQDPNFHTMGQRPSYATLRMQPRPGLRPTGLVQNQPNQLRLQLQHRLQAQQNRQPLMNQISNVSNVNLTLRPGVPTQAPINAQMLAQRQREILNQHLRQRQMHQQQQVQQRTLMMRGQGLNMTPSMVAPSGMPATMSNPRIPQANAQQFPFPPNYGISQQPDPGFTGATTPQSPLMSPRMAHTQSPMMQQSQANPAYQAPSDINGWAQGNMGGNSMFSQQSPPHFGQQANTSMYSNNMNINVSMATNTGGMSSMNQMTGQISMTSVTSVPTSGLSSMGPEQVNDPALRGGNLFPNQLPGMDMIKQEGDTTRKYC
# Sequence of Photoreceptor-specific nuclear receptor (Homo sapiens) (Q9Y5X4 whole entry, looked up, the tested form may be a part): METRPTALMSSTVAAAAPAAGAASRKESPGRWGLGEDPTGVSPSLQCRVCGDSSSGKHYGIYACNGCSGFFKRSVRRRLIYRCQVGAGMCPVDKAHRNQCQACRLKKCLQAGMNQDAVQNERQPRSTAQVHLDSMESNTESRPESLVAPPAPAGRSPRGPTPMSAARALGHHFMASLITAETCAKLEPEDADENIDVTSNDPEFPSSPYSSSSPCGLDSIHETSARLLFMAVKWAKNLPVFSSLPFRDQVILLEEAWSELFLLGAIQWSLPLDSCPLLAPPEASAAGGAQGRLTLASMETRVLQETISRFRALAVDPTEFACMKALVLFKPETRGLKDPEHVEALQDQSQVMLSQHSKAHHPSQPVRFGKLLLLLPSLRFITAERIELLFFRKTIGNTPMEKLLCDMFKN
# Sequence of Receptor-interacting serine/threonine-protein kinase 2 (Homo sapiens) (O43353 whole entry, looked up): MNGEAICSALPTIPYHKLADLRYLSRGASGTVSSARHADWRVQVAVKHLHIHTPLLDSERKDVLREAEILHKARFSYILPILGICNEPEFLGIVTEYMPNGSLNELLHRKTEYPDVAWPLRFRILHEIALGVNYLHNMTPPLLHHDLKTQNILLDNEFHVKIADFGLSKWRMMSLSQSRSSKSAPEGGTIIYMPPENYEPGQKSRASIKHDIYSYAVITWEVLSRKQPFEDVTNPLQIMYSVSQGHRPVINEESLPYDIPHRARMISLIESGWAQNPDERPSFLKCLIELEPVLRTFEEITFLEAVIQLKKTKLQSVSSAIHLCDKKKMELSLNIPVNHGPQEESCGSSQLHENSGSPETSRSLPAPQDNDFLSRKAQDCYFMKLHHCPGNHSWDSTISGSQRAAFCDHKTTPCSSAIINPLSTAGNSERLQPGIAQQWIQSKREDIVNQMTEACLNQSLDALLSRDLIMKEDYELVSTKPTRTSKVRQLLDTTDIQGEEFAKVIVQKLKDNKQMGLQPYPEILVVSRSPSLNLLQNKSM
# Sequence of Steroidogenic factor 1 (Homo sapiens) (Q13285 whole entry, looked up, the tested form may be a part): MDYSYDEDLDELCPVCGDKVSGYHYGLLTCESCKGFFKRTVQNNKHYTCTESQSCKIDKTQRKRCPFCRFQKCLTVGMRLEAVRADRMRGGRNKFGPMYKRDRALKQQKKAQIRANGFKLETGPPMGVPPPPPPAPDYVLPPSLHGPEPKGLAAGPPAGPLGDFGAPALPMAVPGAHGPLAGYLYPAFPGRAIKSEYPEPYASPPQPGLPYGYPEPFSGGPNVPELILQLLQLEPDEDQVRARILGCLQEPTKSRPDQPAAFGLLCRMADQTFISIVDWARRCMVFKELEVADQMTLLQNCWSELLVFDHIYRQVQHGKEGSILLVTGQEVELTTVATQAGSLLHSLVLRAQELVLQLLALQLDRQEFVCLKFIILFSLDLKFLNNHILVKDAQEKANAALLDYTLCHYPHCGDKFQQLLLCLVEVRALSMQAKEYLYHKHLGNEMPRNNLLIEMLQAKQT
# Sequence of Oxysterols receptor LXR-beta (Homo sapiens) (P55055 whole entry, looked up, the tested form may be a part): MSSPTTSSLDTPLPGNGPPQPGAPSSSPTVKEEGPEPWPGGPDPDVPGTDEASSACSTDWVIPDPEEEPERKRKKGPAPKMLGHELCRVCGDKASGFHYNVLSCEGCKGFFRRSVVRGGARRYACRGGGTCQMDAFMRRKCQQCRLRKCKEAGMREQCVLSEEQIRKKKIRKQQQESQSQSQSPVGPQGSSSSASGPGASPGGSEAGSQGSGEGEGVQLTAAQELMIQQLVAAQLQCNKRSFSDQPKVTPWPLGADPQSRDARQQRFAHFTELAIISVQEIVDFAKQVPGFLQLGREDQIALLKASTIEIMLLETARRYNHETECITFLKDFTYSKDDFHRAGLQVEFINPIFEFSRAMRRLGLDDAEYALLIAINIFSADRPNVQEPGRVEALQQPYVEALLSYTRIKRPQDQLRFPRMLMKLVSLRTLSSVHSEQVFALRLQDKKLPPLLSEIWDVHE
# Sequence of Galanin receptor type 2 (Homo sapiens) (O43603 whole entry, looked up): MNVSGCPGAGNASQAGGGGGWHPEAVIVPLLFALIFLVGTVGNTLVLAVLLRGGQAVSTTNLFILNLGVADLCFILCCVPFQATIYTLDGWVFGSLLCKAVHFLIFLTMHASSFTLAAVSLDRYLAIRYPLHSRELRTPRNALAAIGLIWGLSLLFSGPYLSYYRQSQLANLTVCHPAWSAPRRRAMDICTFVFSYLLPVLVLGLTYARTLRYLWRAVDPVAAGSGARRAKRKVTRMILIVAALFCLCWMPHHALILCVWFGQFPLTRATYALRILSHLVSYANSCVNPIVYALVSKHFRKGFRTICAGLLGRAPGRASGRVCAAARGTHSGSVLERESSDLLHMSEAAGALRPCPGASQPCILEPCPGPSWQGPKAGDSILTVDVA
# Sequence of Nuclear receptor subfamily 5 group A member 2 (Homo sapiens) (O00482 whole entry, looked up): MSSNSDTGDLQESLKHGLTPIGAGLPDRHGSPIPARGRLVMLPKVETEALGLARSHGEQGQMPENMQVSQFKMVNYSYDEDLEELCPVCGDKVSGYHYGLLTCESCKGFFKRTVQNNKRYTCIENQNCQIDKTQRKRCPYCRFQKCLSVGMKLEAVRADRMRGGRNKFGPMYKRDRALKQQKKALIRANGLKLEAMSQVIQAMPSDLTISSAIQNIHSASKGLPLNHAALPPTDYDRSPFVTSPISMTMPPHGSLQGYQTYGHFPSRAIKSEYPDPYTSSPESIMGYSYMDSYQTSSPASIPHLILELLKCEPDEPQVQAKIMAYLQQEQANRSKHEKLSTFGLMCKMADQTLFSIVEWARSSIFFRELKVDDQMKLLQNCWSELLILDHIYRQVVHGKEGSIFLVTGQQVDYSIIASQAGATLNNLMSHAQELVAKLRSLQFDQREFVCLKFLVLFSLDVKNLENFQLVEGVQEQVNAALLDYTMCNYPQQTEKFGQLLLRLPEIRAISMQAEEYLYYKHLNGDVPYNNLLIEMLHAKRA
# Sequence of (Lyso)-N-acylphosphatidylethanolamine lipase (Mus musculus) (Q8VD66 whole entry, looked up, the tested form may be a part): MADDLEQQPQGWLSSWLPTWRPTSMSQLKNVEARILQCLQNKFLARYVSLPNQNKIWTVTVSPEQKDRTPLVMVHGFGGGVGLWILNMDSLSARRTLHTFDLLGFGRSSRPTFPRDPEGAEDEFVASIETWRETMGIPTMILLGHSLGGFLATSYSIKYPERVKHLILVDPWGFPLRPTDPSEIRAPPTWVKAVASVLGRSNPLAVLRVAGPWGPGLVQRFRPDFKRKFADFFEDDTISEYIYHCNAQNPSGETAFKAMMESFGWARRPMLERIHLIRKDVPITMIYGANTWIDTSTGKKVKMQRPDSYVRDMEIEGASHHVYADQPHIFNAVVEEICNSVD
structure (smiles),measurement,setting,value
CCOC(=O)CC1(NC(=O)c2cc(COc3cncc(Cl)c3)on2)CCCCC1,inhibition,[1],20.2%
same,inhibition,[2],44.2%
O=C1/C(=C\c2ccc([N+](=O)[O-])cc2)CS(=O)(=O)C/C1=C/c1ccc([N+](=O)[O-])cc1,inhibition,[3],91.8% (active)
same,inhibition,[4],4.33%
same,inhibition,[1],96% (active)
same,inhibition,[2],53.2%
same,inhibition,[5],2.1%
same,inhibition,[6],89.5% (active)
same,inhibition,[7],79.7% (active)
same,inhibition,[8],70.2% (active)
COc1cccc(CNS(=O)(=O)c2ccc3c(c2)CC(C)N3C(=O)C2CCC2)c1 (stereo unspecified),inhibition,[1],73.3% (active)
same,inhibition,[2],58.5%
COc1ccc(S(=O)(=O)N2CCN(C(C)C(=O)Nc3ccc(C(C)C)cc3)CC2)cc1 (stereo unspecified),inhibition,[1],-2.85%
same,inhibition,[2],-0.89%
CCCc1cc(=O)[nH]c(SCC(=O)Nc2sc3c(c2C#N)CCCC3)n1,inhibition,[1],15.4%
same,inhibition,[2],41.8%
c1ccc(C(=NNc2nc3ccccc3s2)c2ccccn2)cc1,inhibition,[1],22.6%
same,inhibition,[2],11.6%
CSc1ncccc1C(=O)Nc1nc2ccc(F)cc2s1,inhibition,[1],68.5%
same,inhibition,[2],25.2%
Cc1cccc(N2CCN(C(=O)c3cccc(S(=O)(=O)N4CCc5ccccc5C4)c3)CC2C)c1 (stereo unspecified),inhibition,[1],52%
same,inhibition,[2],49%
Cc1cccc2sc(N(CCCN(C)C)C(=O)CCS(=O)(=O)c3ccccc3)nc12,inhibition,[3],25.4% (active)
same,inhibition,[4],7%
same,inhibition,[9],12%
same,inhibition,[10],32.5%
Cc1cccc(NS(=O)(=O)c2ccc(-c3cnc(C4CC4)o3)cc2)c1,inhibition,[1],53.5%
same,inhibition,[2],37.9%
CCOC(=O)C1=C(C)N(C[C@@H]2CC[C@@H](Cc3ccc(-c4ccccc4)cc3)O2)C(=O)NC1c1ccc([N+](=O)[O-])cc1 (stereo partly specified),inhibition,[3],-2.24%
same,inhibition,[4],-1.01%
O=C(NC1=CC(=O)c2ccccc2C1=O)c1ccccc1,inhibition,[3],89% (active)
same,inhibition,[4],-4.54%
same,inhibition,[1],6.41%
same,inhibition,[2],17.1%
COc1ccc(S(=O)(=O)NCCCCOc2ccc(Cl)cc2)cc1,inhibition,[1],97.5% (active)
same,inhibition,[2],86.5% (active)
COc1ccc(C(=O)NNC(=S)NC(=O)c2ccccc2[N+](=O)[O-])cc1,inhibition,[1],3.63%
same,inhibition,[2],-6.68%
COc1ccc2c(c1OC)C(=O)OC2Nc1nc(-c2ccccc2)cs1 (stereo unspecified),inhibition,[3],10.3%
same,inhibition,[4],6.11%
O=S(=O)(c1cccc(Cn2nnc(-c3ccc(F)cc3)n2)c1)N1CCOCC1,inhibition,[1],34.9%
same,inhibition,[2],39.4%
OC(c1ccc(Cl)cc1)c1ncc(-c2ccc(Cl)cc2)[nH]1 (stereo unspecified),inhibition,[1],79.4% (active)
same,inhibition,[2],58.9%
COc1cc(NS(=O)(=O)c2ccc3ccccc3c2)c2ncccc2c1,inhibition,[3],35.7% (active)
same,inhibition,[4],18.9% (active)
same,inhibition,[1],-24.6%
same,inhibition,[2],31.6%
O=C(CSc1nc(Nc2ccccc2)nc(N2CCOCC2)n1)Nc1cc(Cl)ccc1O,inhibition,[1],31.7%
same,inhibition,[2],20.4%
N#Cc1cccc(NC(=O)COC(=O)c2ccccc2C(=O)c2ccc(Cl)c([N+](=O)[O-])c2)c1,inhibition,[11],63.2% (active)
same,inhibition,[12],37.4% (active)
same,inhibition,[3],56.2% (active)
same,inhibition,[4],11.9% (active)
Cc1ccc(S(=O)(=O)N2[C@@H](c3ccc(Br)cc3)C(C(=O)O)=C[C@H]2CC2CCCC2)cc1,inhibition,[1],26.2%
same,inhibition,[2],26.5%
CCCOc1ccccc1C1CC(=O)Nc2cc3c(cc21)OCO3 (stereo unspecified),inhibition,[1],28.9%
same,inhibition,[2],26.1%
Cc1[nH]n(-c2cccc(Cl)c2)c(=O)c1-c1ccc(Cl)cc1,inhibition,[1],97.8% (active)
same,inhibition,[2],71.3% (active)
O=[N+]([O-])c1ccc(NS(=O)(=O)c2ccccc2)c(Cl)c1,inhibition,[1],77.9% (active)
same,inhibition,[2],43.9%
Oc1ccc(Br)cc1/C=N/Nc1ccccn1,inhibition,[1],99.3% (active)
same,inhibition,[2],61%
O=C(O)c1ccc2c(c1)C(=O)N(c1ccc(/C=C/C(=O)c3ccccc3)cc1)C2=O,inhibition,[3],5.5%
same,inhibition,[4],0.39%
same,inhibition,[13],0.6%
same,activation,[14],1.47%
same,activation,[15],0.05%
CC1CCCCN1S(=O)(=O)c1ccc(C(=O)Nc2nnc(-c3cccs3)o2)cc1 (stereo unspecified),inhibition,[1],49.5%
same,inhibition,[2],32%
COc1cccc(NS(=O)(=O)c2ccc(-c3coc(C)n3)cc2)c1,inhibition,[1],10.9%
same,inhibition,[2],37.3%
COC(=O)c1ccc(NC(=O)c2ccccc2NS(=O)(=O)c2ccccc2)cc1,inhibition,[1],77.4% (active)
same,inhibition,[2],57.7%
Cc1ccc(CS(=O)(=O)c2ncc(Cl)c(C(=O)Nc3nnc(C)s3)n2)cc1,inhibition,[1],30.6%
same,inhibition,[2],-7.39%
same,inhibition,[9],27.1%
same,inhibition,[10],55% (active)
Cc1ccc(OCC(=O)c2cc(C)n(Cc3ccco3)c2C)c([N+](=O)[O-])n1,inhibition,[1],67.8%
same,inhibition,[2],52.5%
same,inhibition,[9],23.6%
same,inhibition,[10],37.4%
c1ccc(C2c3[nH]c4ccccc4c3CCN2Cc2cccn2-c2cccnc2)nc1 (stereo unspecified),inhibition,[1],-1.67%
same,inhibition,[2],-5.76%
CCC(C)N1C(=O)S/C(=C/c2ccc(Sc3nc4ccccc4[nH]3)o2)C1=O (stereo unspecified),inhibition,[1],85.7% (active)
same,inhibition,[2],69.8%
O=C(CCC(=O)N1CCN(S(=O)(=O)c2ccc(Cl)cc2)CC1)NCc1cccc(C(F)(F)F)c1,inhibition,[1],93.6% (active)
same,inhibition,[2],81.6% (active)
same,inhibition,[16],7.21%
same,inhibition,[17],53.4% (active)
